# Tests used:
# Conditions in all cases: concentration: 1 μM, replicates: in singlicate; n = 1
# MLK1 = test system: T1, MLK1
# T1 construct: gene MAP3K9
# MLK2 = test system: MLK2
# MLK3 = test system: MLK3
# MRCKA = test system: MRCKA
# MRCKB = test system: T2, MRCKB
# T2 construct: gene CDC42BPB
# MST1R = test system: MST1R
# MST1 = test system: T3, MST1
# T3 construct: gene STK4
# MST2 = test system: T4, MST2
# T4 construct: gene STK3
# MST3 = test system: T5, MST3
# T5 construct: gene STK24
# MST4 = test system: MST4
# MTOR = test system: MTOR
# MUSK = test system: MUSK
# MYLK2 = test system: MYLK2
# MYLK4 = test system: MYLK4
# MYLK = test system: MYLK
# MYO3A = test system: MYO3A
# MYO3B = test system: MYO3B
# NDR1 = test system: T6, NDR1
# T6 construct: gene STK38
# NDR2 = test system: NDR2
# NEK10 = test system: NEK10
# 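Note: KINOMEscan kinase panel screen.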
Compound,%Inh (MLK1) [%],%Inh (MLK2) [%],%Inh (MLK3) [%],%Inh (MRCKA) [%],%Inh (MRCKB) [%],%Inh (MST1R) [%],%Inh (MST1) [%],%Inh (MST2) [%],%Inh (MST3) [%],%Inh (MST4) [%],%Inh (MTOR) [%],%Inh (MUSK) [%],%Inh (MYLK2) [%],%Inh (MYLK4) [%],%Inh (MYLK) [%],%Inh (MYO3A) [%],%Inh (MYO3B) [%],%Inh (NDR1) [%],%Inh (NDR2) [%],%Inh (NEK10) [%]
Cl.Cl.NC(CNC(=O)c1cc(Br)c(-c2ccnc3[nH]ccc23)s1)c1ccccc1 (stereo not drawn) [GSK1322949],0,0,0,29,93.7,5,0,26,5,3,26,22,27,97.2,62,34,0,96.4,95.5,1
Cc1ccc(C)c(NC(=O)Nc2ccc(C)c(-c3ccc(C(=O)Nc4ccncc4)cc3)c2)c1 [GSK1398473],0,0,0,24,21,26,0,34,0,0,17,0,0,0,0,0,0,29,0,18
CCNC(=O)/C=C/c1n[nH]c2cc(Sc3ccccc3C(=O)NC)ccc12,7,7,0,0,48,8,0,0,30,0,14,32,3,20,11,8,0,25,18,24
Cl.Cl.NCC(NC(=O)c1cc(-c2cccnc2)c(-c2ccnc3[nH]ccc23)s1)c1ccccc1 (stereo not drawn) [GSK1323434],0,0,48,39,35,84,0,8,0,15,10,18,15,98.2,23,39,0,67,13,79
N#CC1(c2cccc(C(=O)Nc3cccc(Oc4ccc5nc(NC(=O)C6CC6)sc5n4)c3)c2)CC1,1,22,17,0,0,0,4,8,0,4,3,0,0,0,23,0,0,18,0,0
Cc1nn2c(=O)cc(N3CCO[C@H](C)C3)nc2n1Cc1cccc(Cl)c1Cl [GSK2373693],0,5,9,0,60,0,20,0,0,0,61,14,6,2,0,0,0,0,0,0
CN(c1ccc2c(c1)nc(NCc1ccccc1)n2C)c1ccnc(Nc2ccc(CS(C)(=O)=O)cc2)n1.Cl [GW811603],12,17,2,11,0,23,24,2,0,0,10,36,26,0,8,5,19,8,0,17
COc1cccc(CC(=O)N2CCc3cc(-c4cn(C)c5ncnc(N)c45)ccc32)c1 [GSK2608899],32,41,20,2,0,45,98.8,100,31,27,8,27,64,7,20,38,18,22,0,7
Cc1ccccc1CC(=O)N1CCc2cc(-c3cn(C)c4ncnc(N)c34)ccc21 [GSK2603346],7,0,18,0,0,46,97,0,46,54,30,5,85,0,9,100,0,0,0,0
CN(c1ccc(F)c(NC(=O)c2cccc(OC(C)(C)C#N)c2Cl)c1)c1ccc2nc(NC(=O)C3CC3)sc2n1,0,4,0,0,0,5,0,0,0,0,0,0,0,0,30,0,0,0,29,0
c1ccc(Oc2ccc(Nc3ccnc4cc(-c5ccc(CN6CCCCC6)o5)ccc34)cc2)nc1 [GW567143],2,14,0,13,0,29,20,0,4,0,2,24,0,0,0,0,14,0,0,1
Cc1ccc(O)cc1Nc1ccnc2ccc(C(C)(C)C)cc12 [GW856805],11,19,19,0,0,0,0,28,12,36,0,27,5,13,25,13,6,18,23,27
COc1ccc(C2=C(Nc3cccc(O)c3)C(=O)NC2=O)cc1 [SB-390766],0,0,0,0,2,100,7,100,0,0,31,3,12,4,3,0,0,9,0,42
CCn1cnc2c(NCc3ccccc3)ncnc21 [SKF-96418],0,27,0,0,0,0,0,14,5,0,37,0,0,6,0,0,0,30,14,14
O=C1NC(=O)C(c2ccccc2Cl)=C1Nc1cccc(Cl)c1 [SB-342409],0,28,0,11,14,0,3,8,0,0,4,8,11,3,9,0,3,1,0,51
